# Measurements from PubChem BioAssay (EPA / NIEHS).
# Records with an inconclusive call do not appear. Active and inactive are the calls of the source. The calls were made as follows: active = hit-call score of the fitted dose curve at least 0.9, where 1 is the maximum; inconclusive = response in the unintended direction; inactive = score below 0.9.
# Molecular target: Cellular tumor antigen p53 (Homo sapiens) (UniProt P04637)
# Assay: TOX21_p53_BLA_p3_ratio: Tox21 HCT-116 p53 Agonism Beta-lactamase Assay, Ratio, Phase 3 (AID 2283596)
# Method in brief: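 HCT116 p53-bla cells (4000/well) given compound in DMSO (217-fold dilution) after 5 h, incubated 16 h at 37C. CCF4-AM substrate 2 h at room temperature; 460/530 nm emission ratio, gain fitted against DMSO.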
# Cellular tumor antigen p53 (Homo sapiens), sequence (P04637 whole entry, looked up): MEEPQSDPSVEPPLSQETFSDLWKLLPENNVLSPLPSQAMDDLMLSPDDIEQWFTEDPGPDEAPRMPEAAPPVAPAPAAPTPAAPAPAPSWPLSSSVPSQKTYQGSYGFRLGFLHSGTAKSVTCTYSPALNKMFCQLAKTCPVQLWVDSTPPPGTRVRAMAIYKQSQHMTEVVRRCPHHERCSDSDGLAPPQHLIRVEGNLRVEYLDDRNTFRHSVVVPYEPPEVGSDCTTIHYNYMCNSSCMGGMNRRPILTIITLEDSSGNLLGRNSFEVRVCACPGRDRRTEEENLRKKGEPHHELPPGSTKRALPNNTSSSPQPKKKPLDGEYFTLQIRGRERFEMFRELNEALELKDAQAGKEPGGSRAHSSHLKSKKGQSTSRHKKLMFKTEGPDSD
Structure (SMILES),outcome,AC50
Cc1ccc(N)cc1[N+](=O)[O-],inactive,
CC(Oc1ccccc1)C(=O)N[C@@H]1C(=O)N2[C@@H]1SC(C)(C)[C@@H]2C(=O)O (some centres undefined),inactive,
C=CC(=O)[O-].C=CC(=O)[O-].[Zn+2],inactive,
COc1cc(C(=O)NCCCCCC(=O)O)cc(OC)c1OC,inactive,
OCC(O)CN1CCN(c2ccccc2)CC1 (centres undefined),inactive,
O=C(O)[C@H]1/C(=C/CO)O[C@@H]2CC(=O)N21,inactive,
O=C(O)[C@H](O)c1ccccc1,inactive,
CCOc1cc(N)c(Cl)cc1C(=O)NCC1CN(Cc2ccc(F)cc2)CCO1 (centres undefined),inactive,
CC(C)NCC(O)COc1ccccc1-n1cccc1 (centres undefined),inactive,
O=Nc1ccc(NO)cc1,inactive,
CN1CCN(CCC(=O)N2c3ccccc3Sc3ccc(C(F)(F)F)cc32)CC1,inactive,
CC(C)(C)c1ccc(C=O)cc1,inactive,
NC[C@H]1O[C@H](O[C@H]2[C@H](O[C@@H]3O[C@H](CO)[C@@H](O)[C@H]3O)C(O)[C@H](N)C[C@@H]2N)[C@H](N)[C@@H](O)[C@@H]1O (some centres undefined),inactive,
OCC(F)(F)F,inactive,
CC(=NCc1ccccc1)c1ccccc1O,inactive,
Cc1nc(-c2ccc(Cl)cc2)oc1COC(C)(C)C(=O)O,inactive,
O=C(O)Cc1csc(-c2ccc(Cl)cc2)n1,inactive,
CN(C)CC/C=C1\c2ccccc2COc2ccccc21,inactive,
CCOC(=O)C1=C[C@]2(CC)CCCN3CCc4c(n1c1ccccc41)[C@@H]32,inactive,

Structure (SMILES),outcome,AC50
NC(=O)c1ccc[n+]([C@@H]2O[C@H](COP(=O)([O-])OP(=O)(O)OC[C@H]3O[C@@H](n4cnc5c(N)ncnc54)[C@H](O)[C@@H]3O)[C@@H](O)[C@H]2O)c1,inactive,
OCC1(CO)COC(C(Cl)(Cl)Cl)OC1,inactive,
Clc1ccc2nsnc2c1NC1=NCCN1,inactive,
CCOc1ccc2ccccc2c1C(=O)N[C@@H]1C(=O)N2[C@@H]1SC(C)(C)[C@@H]2C(=O)O,inactive,
C=CCSSSCC=C,,8.68 µM (active)
CN1c2c(nc(N)[nH]c2=O)NCC1CNc1ccc(C(=O)NC(CCC(=O)O)C(=O)O)cc1 (centres undefined),inactive,
Cc1ccc(C(=O)c2ccc(CC(=O)O)n2C)cc1,inactive,
C1=C\CC/C=C\CC/1,inactive,
CN1[C@@H]2CC[C@H]1CC(OC(=O)c1c[nH]c3ccccc13)C2 (some centres undefined),inactive,
CC(C)C[C@@H](N)C(=O)O,inactive,
CCN(CCCc1ccccc1)CCCc1ccccc1,inactive,
C[N+](C)(C)CC(O)CCl (centres undefined),inactive,
OCCCCCCCl,inactive,
Nc1ccc(Cl)cc1[N+](=O)[O-],inactive,
CCc1c(C)[nH]c2c1C(=O)C(CN1CCOCC1)CC2 (centres undefined),inactive,
NC[C@H]1O[C@H](O[C@H]2[C@H](O)[C@@H](O[C@H]3O[C@H](CO)[C@@H](O)[C@H](N)[C@H]3O)[C@H](N)C[C@@H]2N)[C@H](N)[C@@H](O)[C@@H]1O,inactive,
C=CC(=O)OCCOCCOC(=O)C=C,inactive,
CCNC(=O)NCCCOc1cccc(CN2CCCCC2)c1,inactive,
CC(C)C[C@H](NC(=O)[C@@H](Cc1c[nH]c2ccccc12)NC(=O)[C@H](Cc1ccc(O)cc1)NC(=O)[C@H](CO)NC(=O)[C@H](Cc1c[nH]c2ccccc12)NC(=O)[C@H](Cc1cnc[nH]1)NC(=O)[C@@H]1CCC(=O)N1)C(=O)N[C@@H](CCCN=C(N)N)C(=O)N1CCC[C@@H]1C(=O)NCC(N)=O,inactive,

# Molecular target: Cellular tumor antigen p53 (Homo sapiens) (UniProt P04637)
# Assay: TOX21_p53_BLA_p5_ratio: Tox21 HCT-116 p53 Agonism Beta-lactamase Assay, Ratio, Phase 5 (AID 2283599)
# Method in brief: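 HCT-116 p53-bla cells (4000/well) plated 5 h, dosed with compound (217-fold DMSO dilution) for 16 h at 37 C; CCF4-AM substrate 2 h at room temperature. Activity is the 460/530 nm emission ratio (405 nm excitation), fitted in gain-of-signal direction versus DMSO.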
row,Structure (SMILES),outcome
1,CC(Oc1ccccc1)C(=O)N[C@@H]1C(=O)N2[C@@H]1SC(C)(C)[C@@H]2C(=O)O (some centres undefined),inactive
2,C=CC(=O)[O-].C=CC(=O)[O-].[Zn+2],inactive
3,COc1cc(C(=O)NCCCCCC(=O)O)cc(OC)c1OC,inactive
4,OCC(O)CN1CCN(c2ccccc2)CC1 (centres undefined),inactive
5,O=C(O)[C@H]1/C(=C/CO)O[C@@H]2CC(=O)N21,inactive
6,O=C(O)[C@H](O)c1ccccc1,inactive
7,CC(C)NCC(O)COc1ccccc1-n1cccc1 (centres undefined),inactive
8,O=Nc1ccc(NO)cc1,inactive
9,CC(C)(C)c1ccc(C=O)cc1,inactive
10,NC[C@H]1O[C@H](O[C@H]2[C@H](O[C@@H]3O[C@H](CO)[C@@H](O)[C@H]3O)C(O)[C@H](N)C[C@@H]2N)[C@H](N)[C@@H](O)[C@@H]1O (some centres undefined),inactive
11,CC(=NCc1ccccc1)c1ccccc1O,inactive
12,Cc1nc(-c2ccc(Cl)cc2)oc1COC(C)(C)C(=O)O,inactive
13,O=C(O)Cc1csc(-c2ccc(Cl)cc2)n1,inactive
14,CCOC(=O)C1=C[C@]2(CC)CCCN3CCc4c(n1c1ccccc41)[C@@H]32,inactive
15,NC(=O)c1ccc[n+]([C@@H]2O[C@H](COP(=O)([O-])OP(=O)(O)OC[C@H]3O[C@@H](n4cnc5c(N)ncnc54)[C@H](O)[C@@H]3O)[C@@H](O)[C@H]2O)c1,inactive
16,OCC1(CO)COC(C(Cl)(Cl)Cl)OC1,inactive
17,Clc1ccc2nsnc2c1NC1=NCCN1,inactive
18,CCOc1ccc2ccccc2c1C(=O)N[C@@H]1C(=O)N2[C@@H]1SC(C)(C)[C@@H]2C(=O)O,inactive
19,C=CCSSSCC=C,inactive
20,CN1c2c(nc(N)[nH]c2=O)NCC1CNc1ccc(C(=O)NC(CCC(=O)O)C(=O)O)cc1 (centres undefined),inactive
21,CC(C)C[C@@H](N)C(=O)O,inactive
22,Nc1ccc(Cl)cc1[N+](=O)[O-],inactive
23,CCc1c(C)[nH]c2c1C(=O)C(CN1CCOCC1)CC2 (centres undefined),inactive
24,NC[C@H]1O[C@H](O[C@H]2[C@H](O)[C@@H](O[C@H]3O[C@H](CO)[C@@H](O)[C@H](N)[C@H]3O)[C@H](N)C[C@@H]2N)[C@H](N)[C@@H](O)[C@@H]1O,inactive
25,C=CC(=O)OCCOCCOC(=O)C=C,inactive
26,CC(C)C[C@H](NC(=O)[C@@H](Cc1c[nH]c2ccccc12)NC(=O)[C@H](Cc1ccc(O)cc1)NC(=O)[C@H](CO)NC(=O)[C@H](Cc1c[nH]c2ccccc12)NC(=O)[C@H](Cc1cnc[nH]1)NC(=O)[C@@H]1CCC(=O)N1)C(=O)N[C@@H](CCCN=C(N)N)C(=O)N1CCC[C@@H]1C(=O)NCC(N)=O,inactive
